Measured values reported in PubChem BioAssay AID1117319 (Southern Research Institute, 2015).
Values joined by “and” are separate entries in the source; they are usually repeats but may differ in a detail not shown here. Equal values may be shown once. Among all 260,000 compounds or so, about 1,500 (0.58%) were called active. Roughly 5% stayed inconclusive and do not appear here.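 How the source made its calls: active means inhibition above a set limit at one or more doses, reproduced on every date tested; inconclusive means results disagree between test dates, or hit never tested in dose response; inactive means the rest.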 These entries were drawn from the full list. Potency and affinity values are given separately.

These molecules were tested against Virion infectivity factor (Human immunodeficiency virus type 1 group M subtype B (isolate BH10)) + Virion infectivity factor (Human immunodeficiency virus type 1 group M subtype B (isolate BRU/LAI)) + Virion infectivity factor (Human immunodeficiency virus type 1 group M subtype B (isolate PCV12)) + Virion infectivity factor (Human immunodeficiency virus type 1 group M subtype B (isolate HXB2)) + DNA dC->dU-editing enzyme APOBEC-3G (Homo sapiens) (UniProt P69720+P69721+P69722+P69723+Q9HC16) (assay: HIV-1 Vif–A3G interaction blockers – biochemical, TR-FRET, GST-Vif 1-94, biotin-A3G peptide, dose response retest, primary screen (AID 1117319;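 further: Vif residues 1-94 fused to GST binding biotinylated APOBEC3G peptide 110-148; 0% = full assay without inhibitor and 100% = GST in place of GST-Vif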)). Conditions: TR-FRET GST-Vif / biotin-A3G peptide binding; active compounds read high.

inhibition, inactive:
COc1ccccc1NC(=O)c1nnn(Cc2ccccc2)c1NC(=O)C(F)(F)F 0.14%, CCn1cc(S(=O)(=O)Nc2nc3ccc(OC)cc3s2)cn1 -2.85%, Cn1c(SCc2ccccc2)nccc1=O 1.19%, Nc1ccccc1SCc1ccccc1 -5.9%, CCOC(=O)c1nnc2cc(-c3ccc(Br)cc3)nn2c1C 1.62%, COc1ccccc1OCCSc1nc(N)cc(N)n1 4.3%, COc1ccc2nc3ccccc3nc2c1NC(=O)c1ccc(Br)cc1 -5.53%, COc1ccc2nc3cccc(OC)c3nc2c1 15.1%, CCOC(=O)c1cc(-c2ccco2)nn1-c1ccc(C)cc1 -3.18%, Cc1ccc(-n2nc(-c3ccco3)cc2C(=O)NCc2cccnc2)cc1 9.86%, CN(C)C(=O)CSc1nnc([C@H](Cc2ccccc2)NC(=O)OC(C)(C)C)o1 -2.79%, O=S1(=O)N=C(Nc2ccc(N3CCOCC3)c(Cl)c2)c2ccccc21 12.7%, O=C(CCC(=O)c1cccs1)NCc1ccc(Cl)cc1 1.67%, CCCC(=NCc1ccccc1)C1=C(O)C(C(=O)OC)C(C)(C)CC1=O (centres undefined) 3.41%, CCC(=NCc1ccccc1)C1=C(O)C(C(=O)OC)C(C)(C)CC1=O (centres undefined) 5.76%, CCCC(=O)C1=C(O)C(C(=O)OC)C(C)(C)CC1=Nc1ccc(N)cc1 (centres undefined) 0.65%, CCCC(=Nc1ccccc1)C1=C(O)C(C(=O)OC)C(C)(C)CC1=O (centres undefined) 26.8%, O=S(=O)(NCCN1CCN(S(=O)(=O)c2ccccc2F)CC1)c1ccccc1F 1.35%, O=C1NC(=O)/C(=C\c2cn(CC(=O)N3CCOCC3)c3ccccc23)S1 -3.19%, O=C(COC(=O)/C=C/c1cc(Br)ccc1F)Nc1ccc2[nH]c(=O)[nH]c2c1 -2.89%, Cc1cccc(N2CC(C(=O)O)CC2=O)c1 (centres undefined) -2.42%, Cc1ccc(SCC(=O)Nc2nnc(-c3ccco3)o2)cc1 6.62%, CC(=O)Nc1ccc(N=Cc2c(O)c3ccccc3oc2=O)cc1 -14.5%, Cc1ccc(-c2oc3ncnc(N)c3c2-c2ccc(C)cc2)cc1 -8.91%, COc1ccc(-c2oc3ncnc(N)c3c2-c2ccccc2)cc1 -1.94%, Cc1c(NC(=O)COc2ccc(C(C)C)cc2)c(=O)n(-c2ccccc2)n1C -8.62%, CCCCCCC(O)(c1ccccc1)C(CN1CCOCC1)c1ccccc1 (centres undefined) 0.34%, Cc1noc(N)c1C(=O)Nc1ccc(F)c(Cl)c1 -9.43%, CCc1noc(C)c1C(=O)Nc1ccc(F)c(F)c1 -2.68%, Cc1nc2scc(-c3ccc(Cl)cc3)c2c(=O)o1 19.2%, CCOc1ccc(C(=O)COc2ccc(NC(C)=O)cc2)cc1 6.05%, CCOC(=O)C1=c2s/c(=C\c3cccnc3)c(=O)n2C(N)=C(C(=O)OC)C1c1cccnc1 (centres undefined) -8.08%, CCOC(=O)C1=C(N)n2c(s/c(=C\c3cccs3)c2=O)=C(C(=O)OCC)C1c1cccs1 (centres undefined) -6.07% and -0.48%, CCOC(=O)C1=c2s/c(=C\c3ccncc3)c(=O)n2C(N)=C(C(=O)OC)C1c1ccncc1 (centres undefined) -6.47%, CCOC(=O)C1=C(N)n2c(s/c(=C\c3ccncc3)c2=O)=C(C(=O)OCC)C1c1ccncc1 (centres undefined) -12.8%, CCOC(=O)C1=C(N)n2c(s/c(=C/c3ccccc3)c2=O)=C(C(=O)OCC)C1c1ccccc1 (centres undefined) -3.94%, CCOC(=O)C1=C(C)NC(C)=C(C(=O)OCC)C1c1ccco1 22.4%, Cc1cc(SCC(=O)OC(C)C(=O)N(C)c2ccccc2)nc2ccccc12 (centres undefined) -7.66%, COC(=O)c1ccc(CNC(=O)Cn2nnnc2CN(C)C(C)C)cc1 -4.98%, COCCNC(=O)CSc1cc(-c2ccccc2)c2ccc(OC)cc2n1 -24.8%, COc1ccccc1CNC(=O)c1ccc(OC(C)C)cc1 -1.85%, O=C(NCc1cccnc1)c1nn2cccnc2c1Cl 14.7%, O=C(CSc1nnc2ccccn12)NNC(=O)c1cccc([N+](=O)[O-])c1 -9.15%, COc1cc2nc(CCc3ccccc3)oc(=O)c2cc1OC 19.2%, N#Cc1ccc2c(c1)nc1ccccn12 16.5%, Clc1cc2nc3ccccn3c2cc1Cl -1.52%, CC1=CN2CC(O)CN=C2C=C1 (centres undefined) -3.44%, Cc1cnc(C(=O)OCC(=O)N(Cc2ccccc2)C(C)(C)C)cn1 -7.28%, Cc1cc(C(=O)OCC(=O)c2ccc3c(c2)OCCO3)c(C)o1 7.16%, COC(=O)CCN(C(=O)c1ccc(Cl)c([N+](=O)[O-])c1)c1ccccn1 21.1%, O=[N+]([O-])c1ccc2c(c1)N([O-])C1(CCCCC1)[N+]2=O -0.91%, CN1c2ccc([N+](=O)[O-])cc2N(C)C1(C)c1ccccc1 (centres undefined) -8.03%, O=C(COC(=O)c1ccc(S(=O)(=O)N2CCOCC2)cc1)Nc1ccccc1F -5.99%, C=CCN(CC=C)C(=S)NC(=O)c1ccc(C)c(Br)c1 3.99%, C=CCN(CC=C)C(=S)NC(=O)c1ccc(OC)c(Br)c1 3.9%, C[n+]1ccn(CC(=O)c2cccs2)c1 -0.3%, O=[N+]([O-])c1ccc2nc(CN3CCCCC3)[nH]c2c1 -2.67%, Nc1ccc(C(=O)NCCCCCCNC(=O)c2ccc(N)cc2)cc1 -3.48%, Nc1ccc(C(=O)C(=O)c2ccc(N)cc2)cc1 -4.86%, CC(C)=CCN1CCN(Cc2cccn2-c2nccs2)CC1CCO (centres undefined) 3.13%, C/C(=N\NC(=O)CNC(=O)c1ccco1)c1ccc(Br)cc1 -0.8%, CCn1c(/C=C/c2ccc(O)c(O)c2)nc2ccccc2c1=O 23.1%, COc1ccc(/C=C/c2nc3ccccc3c(=O)n2-c2cccc(C(=O)O)c2)cc1 -12.6%, N#Cc1c(N)sc2c1CCCCCC2 22.4%, CC1(C)Cc2c(C#N)c(N)sc(=S)c2CO1 18.9%, CS(=O)(=O)N1CCC(C(=O)Nc2cccc(C(F)(F)F)c2)CC1 30.5%, COc1ccc(CCNC(=O)COC(=O)/C=C/c2ccc3c(c2)OCO3)cc1 -7.05%, COc1ccc(CCn2c(N)cc(=O)[nH]c2=O)cc1OC -7.47%, CC(=O)N1CCN(c2ccc(N=Cc3c(O)n(Cc4ccccc4)c(=O)[nH]c3=O)cc2)CC1 15.1%, CCc1ccc(-n2c(O)c(C=NCCN(CC)CC)c(=O)[nH]c2=O)cc1 1.67%, COc1ccc(CCn2c(O)c(C=Nc3cccc(F)c3)c(=O)[nH]c2=O)cc1OC 22.7%, COc1cccc(CNS(=O)(=O)c2ccc3c(c2)CCN3C(=O)C2CC2)c1 5.57%, CCCC(NC(=O)CCc1c(C)c2cc3c(-c4ccccc4)coc3cc2oc1=O)C(=O)O (centres undefined) -3.65%, O=c1cc(O)n(-c2ccccc2)c(=S)[nH]1 30.2%, O=c1cc(O)n(-c2ccc(Cl)cc2)c(=S)[nH]1 -0.58%, CC(C)[C@H](NC(=O)c1c(F)cccc1F)C(=O)OCC(=O)NC(=O)NC1CCCC1 -7.96%, Cc1ccccc1S(=O)(=O)c1c(C)cc(C)n(C)c1=O 6.26%, Cc1cccc(C(=O)NNS(=O)(=O)c2ccc(F)cc2)c1 -1.42%, O=C(N/N=C/c1cccc([N+](=O)[O-])c1)c1cccc2cc[nH]c12 -4.35%, CC1=C(C(N)=O)C(c2cccs2)n2nc(-c3cccc(C)c3)nc2N1 (centres undefined) 10.3%, CC1=C(C(=O)Nc2ccccc2F)C(c2ccsc2)C2=C(CC(C)(C)CC2=O)N1 (centres undefined) 0.63%, COC(=O)C1=C(C)NC2=C(C(=O)CC(c3cccs3)C2)C1c1ccsc1 (centres undefined) 3.51%, CCCCN(C(=O)c1cc(-c2ccco2)nc2ccccc12)c1c(N)n(CCCC)c(=O)[nH]c1=O 22.2%, Cc1ccc(-c2cc(C(=O)OCC(=O)N(C)C3CCS(=O)(=O)C3)c3ccccc3n2)c(C)c1 (centres undefined) 5.39%, O=C(COC(=O)c1cc(-c2ccco2)nc2ccccc12)NCc1ccccc1 27.6%, CN(C(=O)COC(=O)c1cc(-c2ccc(Cl)s2)nc2ccccc12)C1CCS(=O)(=O)C1 (centres undefined) -9.51%, CCCn1c(N)c(N(CCOC)C(=O)c2cc(-c3ccco3)nc3ccccc23)c(=O)[nH]c1=O 22.8%, O=C(COC(=O)c1cc(-c2cccnc2)nc2ccccc12)Nc1ccc(F)cc1F -4.09%, CCNC(=O)COC(=O)c1cc(-c2ccc(OC)cc2)nc2ccccc12 17.1%, Cc1cccc(C)c1NC(=O)COC(=O)c1cccnc1 0.67%, COc1ccc(-c2nnc(SCC(N)=O)n2N)cc1 -2.53%, O=[N+]([O-])c1ccc(/C=N/N2CCN(c3ccncc3S(=O)(=O)N3CCCCC3)CC2)cc1 -3.38%, O=C(c1cccc2ccccc12)C1CCCN(C(=O)C2CCOCC2)C1 (centres undefined) 3.16%, CCn1c(SCC(=O)Nc2sc3c(c2C#N)CCCC3)nnc1-c1ccco1 3.19%
